{"source": "PubChem BioAssay AID651812", "about": "(National Center for Advancing Translational Sciences (NCATS), 2012)", "note": "About 650 (31%) of roughly 2,100 compounds were called active. Roughly 16% stayed inconclusive and do not appear here. The call rests on the fitted dose curve; in most records, active means well fitted inhibition curve with a large enough effect; inconclusive means small, poorly fitted or top-dose-only effect; inactive means flat fitted curve, though single readings scatter. This is one part of the list. Potency means the concentration at half of the fitted maximal effect.", "data": [{"experiment": "qHTS for inhibitors of Vif-A3G interactions: Cherry picks; further: nearly all actives have a fitted effect of over 80% in size; on activity, negative = fluorescence increase: % of control where 0% means no effect", "details": "HeLa A3G-eYFP + Vif (tagged APOBEC3G with the HIV-1 protein that degrades it), 24 h; Potency: eYFP fluorescence increase; series mostly up to 36.9 µM; activity, negative = fluorescence increase: at the top concentration", "from_the_text": "The recent discovery and characterization of host restriction factors, which provide a potent defense to invading retroviruses, has provided new targets for antiviral drug development. APOBEC3G (A3G) and APOBEC3F (A3F) are potent cytidine deaminases that block HIV-1 replication; HIV-1 expresses the Vif protein, which counteracts A3G and A3F by binding to them and inducing their proteasomal degradation. The Vif-A3G and Vif-A3F interactions provide two potential targets for development of small molecules which can interfere with the ability of Vif to degrade A3G or A3F. […] To identify inhibitors that can interfere with Vif mediated degradation of A3G and A3F, we have developed Hela cell lines that stably express A3G or A3F tagged with eYFP at the C-terminal end (A3G-eYFP or A3F-eYFP, respectively) and Vif. In the absence of an inhibitor, Vif induces degradation of A3G-eYFP and A3F-eYFP, and the cells are not fluorescent. In the presence of an inhibitor, it is expected that Vif will be unable to degrade A3G-eYFP and/or A3F-eYFP, resulting in an increase in yellow fluorescence. In this assay, Vif A3G was screened against the cherry picks ordered from the MLSMR. NIH Chemical Genomics Center [NCGC] NIH Molecular Libraries Probe Centers Network [MLPCN] MLPCN Grant: MH093245 Assay Submitter (PI): Vinay Pathak, National Cancer Institute\nA3G-Vif cells were harvested from T225 flask and resuspended in phenol free OPTI-MEM medium with 5% FBS. Then 5 uL of 140,000 cells/mL resuspended cells was dispensed into each well of low base Aurora COC 1,536-well plates (black walled, clear bottom) using a Multidrop Combi dispenser. After overnight culture at 37 deg C with 5% CO2, a total of 23 nL of compounds at 5 selected concentrations from the NPC or positive control (2 mM stock of MG132) in DMSO was transferred to each well of the assay plate using a pintool (Kalypsys, San Diego, CA), and the plates were further incubated at 37 deg C with 5% CO2 for 24 hours. After that, the plates were measured on Acumen Explorer (TTP Lab Tech). The fluorescence was detected by 488 nm/Ex and […].", "values": [{"smiles": "O=c1c2ccccc2nc(/C=C/c2ccc([N+](=O)[O-])o2)n1-c1ccc(O)cc1", "Potency": "15.8 µM (active)"}, {"smiles": "Cc1cccc(CN2CCCC(C(=O)c3cccc(OC(C)C)c3)C2)n1", "note": "(stereo not drawn)", "activity, negative = fluorescence increase": "-4.3% [at 46.1 µM] (inactive)"}, {"smiles": "CN(C)c1ccc(C(=O)c2ccc(N(C)C)cc2)cc1", "activity, negative = fluorescence increase": "-0.231% (inactive)"}, {"smiles": "CC(=O)OC1C2(CC3N4C(=O)C5(CO)SSC4(CC31O)C(=O)N5C)OC(C)C(C)(C)C2=O", "note": "(stereo not drawn)", "activity, negative = fluorescence increase": "-3.88% (inactive)"}, {"smiles": "CN1C(=O)C(=Cc2ccc(N3CCCCC3)o2)C(=O)N(C)C1=S", "Potency": "7.31 µM (active)"}, {"smiles": "CCN(CC)c1ccc(N=Cc2c(O)n(CCC3=CCCCC3)c(=O)[nH]c2=O)cc1", "Potency": "3.66 µM (active)"}, {"smiles": "COc1ccc(-n2cnc3cc(C(=O)N4CCC5(CC4)OCCO5)ccc32)cc1", "activity, negative = fluorescence increase": "3.42% (inactive)"}, {"smiles": "Cc1c2ccncc2c(C)c2c1[nH]c1ccccc12", "Potency": "14.6 µM (active)"}, {"smiles": "Cc1cc(N(CCCl)CCCl)ccc1C=Cc1ccncn1", "Potency": "23.1 µM (active)"}, {"smiles": "O=C1NC(=O)N(c2ccc3c(c2)OCO3)C(=O)/C1=C/c1ccc(N2CCCCC2)o1", "Potency": "23.1 µM (active)"}, {"smiles": "CCCCNC(=O)/C(C#N)=c1\\s/c(=C\\c2ccccc2OC(F)F)c(=O)n1CCCOC", "Potency": "16.4 µM (active)"}, {"smiles": "O=C1/C(=C/c2ccc3c(c2)OCO3)SC(=S)N1CCC(=O)N(CCO)c1ccccc1", "Potency": "23.1 µM (active)"}, {"smiles": "CCN(CC)c1ccc(/C=C2\\C(=O)NC(=S)N(C)C2=O)o1", "Potency": "12.5 µM (active)"}, {"smiles": "CN1C(=O)C(=Cc2ccc(N3CCOCC3)o2)C(=O)N(C)C1=O", "Potency": "23.1 µM (active)"}, {"smiles": "CCN(CC)c1ccc(/C=C2\\C(=O)NC(=S)N(c3ccc(OC)cc3OC)C2=O)o1", "Potency": "16.4 µM (active)"}, {"smiles": "C=C1C(=O)OC2C1CCC(C)C1(O)C=CC(=O)C21C", "note": "(stereo not drawn)", "activity, negative = fluorescence increase": "0.263% (inactive)"}, {"smiles": "CN1C(=O)C(=Cc2ccc(N3CCOCC3)o2)C(=O)N(C)C1=S", "Potency": "20.6 µM (active)"}, {"smiles": "CC(C)CCCn1c(O)c(/C=C2/C=CC=N2)c(=O)[nH]c1=O", "Potency": "23.1 µM (active)"}, {"smiles": "CN1C(=O)/C(=C/c2ccc(N3CCCCCC3)o2)C(=O)NC1=S", "Potency": "15.8 µM (active)"}, {"smiles": "COCCCNC(=O)c1c(NC(=O)c2ccco2)n(Cc2ccccc2)c2nc3ccccc3nc12", "activity, negative = fluorescence increase": "0.679% (inactive)"}, {"smiles": "Cc1cc(/C=C2\\C(=O)NC(=O)N(c3ccc(Br)cc3)C2=O)c(C)n1C", "activity, negative = fluorescence increase": "-0.904% (inactive)"}, {"smiles": "Cc1cccc(-n2c(/C=C/c3ccc([N+](=O)[O-])o3)nc3ccccc3c2=O)c1", "Potency": "3.66 µM (active)"}, {"smiles": "Cc1cc(C)cc(N2C(=O)NC(=O)/C(=C\\C=C\\c3ccco3)C2=O)c1", "activity, negative = fluorescence increase": "-22.3% (inactive)"}, {"smiles": "CC(=O)O[C@@]12CO[C@@H]1C[C@H](OC1OCC(O)C(O)C1O)[C@@]1(C)C(=O)[C@H](O)C3=C(C)[C@@H](OC(=O)[C@H](O)[C@@H](NC(=O)c4ccccc4)c4ccccc4)C[C@@](O)([C@@H](OC(=O)c4ccccc4)C12)C3(C)C", "note": "(stereo partly drawn)", "activity, negative = fluorescence increase": "-10.3% (inactive)"}, {"smiles": "CC(C)c1ccc(N2C(=O)NC(=O)/C(=C/C=C/c3ccco3)C2=O)cc1", "Potency": "17.7 µM (active)"}, {"smiles": "Nc1ccc2c3c(cccc13)-c1ccccc1-2", "Potency": "4.11 µM (active)"}, {"smiles": "CCN(CC)c1ccc(N=Cc2c(O)n(Cc3ccccc3)c(=O)[nH]c2=O)cc1", "Potency": "7.31 µM (active)"}, {"smiles": "COc1cc2c(cc1O)[C@@H]1Cc3ccc(OC)c(O)c3CN1CC2", "activity, negative = fluorescence increase": "-7.77% (inactive)"}, {"smiles": "CCC(C)N1C(=O)/C(=C\\c2ccc(N3CCCCCC3)cc2)C(=O)NC1=S", "note": "(stereo not drawn)", "activity, negative = fluorescence increase": "-23.4% [at 46.1 µM] (inactive)"}, {"smiles": "CC(C)c1ccc(N2C(=O)NC(=O)/C(=C\\C=C\\c3ccco3)C2=O)cc1", "Potency": "17.7 µM (active)"}, {"smiles": "CN1C(=O)/C(=C\\c2ccc(N3CCCCC3)o2)C(=O)NC1=S", "Potency": "17.7 µM (active)"}, {"smiles": "CN1/C(=C\\C=C2C(=O)NC(=O)NC2=O)C(C)(C)c2ccccc21", "Potency": "4.61 µM (active)"}, {"smiles": "NC(=Nc1ccccc1)NN=Cc1c[nH]c2ccccc12", "activity, negative = fluorescence increase": "-1.44% (inactive)"}, {"smiles": "Cc1ccccc1-n1c(/C=C/c2ccc(N(C)C)cc2)nc2ccccc2c1=O", "Potency": "5.8 µM (active)"}, {"smiles": "O=c1[nH]c(CN2CC=C(c3ccccc3)CC2)nc2scc(-c3ccccc3)c12", "Potency": "23.1 µM (active)"}, {"smiles": "O=C1CN=C(c2cccc(Br)c2)c2cc(Br)ccc2N1", "activity, negative = fluorescence increase": "-0.913% (inactive)"}, {"smiles": "COCCNC(=O)c1c(NC(=O)c2ccc(Br)o2)n(Cc2ccccc2)c2nc3ccccc3nc12", "Potency": "20.6 µM (active)"}, {"smiles": "C=CCn1c(O)c(C(C)=Nc2ccc(N(CC)CC)cc2)c(=O)[nH]c1=O", "activity, negative = fluorescence increase": "-6.28% (inactive)"}, {"smiles": "O=C1NC(=O)N(c2ccc3c(c2)OCO3)C(=O)/C1=C\\c1ccc(N2CCCCC2)o1", "Potency": "20.6 µM (active)"}, {"smiles": "N#CC1=C(N)Oc2c(c(=O)sc3ccccc23)C1c1cccnc1", "note": "(stereo not drawn)", "activity, negative = fluorescence increase": "-9.63% (inactive)"}, {"smiles": "O=C1NC(=S)SC1=Cc1ccc(N(CCCl)CCCl)cc1", "Potency": "15.8 µM (active)"}, {"smiles": "O=c1nc(/C=C/c2ccc(Cl)cc2Cl)cc(C(F)(F)F)[nH]1", "activity, negative = fluorescence increase": "-0.355% (inactive)"}, {"smiles": "CCCCn1c(O)c(C(=O)/C=C/c2c[nH]c3ccccc23)c(=O)[nH]c1=O", "Potency": "15.8 µM (active)"}, {"smiles": "COc1ccc(-c2ccc(OC)c(OC)c2OC)cc1", "activity, negative = fluorescence increase": "-11.7% (inactive)"}, {"smiles": "Cc1cccc(-n2c(/C=C/c3c(C)[nH]c4ccccc34)nc3ccccc3c2=O)c1", "Potency": "16.4 µM (active)"}, {"smiles": "CN(C)c1ccc(/C=C/C=C2/C(=O)NC(=O)N(c3ccccc3)C2=O)cc1", "Potency": "23.1 µM (active)"}, {"smiles": "O=c1c2ccccc2nc(/C=C/c2ccccc2O)n1-c1ccc(Br)cc1", "Potency": "20.6 µM (active)"}, {"smiles": "COc1ccc(-n2c(/C=C/c3ccc(O)c(OC)c3)nc3ccccc3c2=O)cc1", "Potency": "23.1 µM (active)"}, {"smiles": "COCCCn1c(=O)/c(=C\\c2ccccc2OC(F)F)s/c1=C(/C#N)C(=O)NCCOC", "Potency": "20.6 µM (active)"}, {"smiles": "C/C(=C\\c1ccc(N(C)C)cc1)[N+](=O)[O-]", "activity, negative = fluorescence increase": "0.666% (inactive)"}, {"smiles": "CCS(=O)(=O)N1N=C(c2cccc(NS(C)(=O)=O)c2)CC1c1ccccc1", "note": "(stereo not drawn)", "Potency": "18.4 µM (active)"}, {"smiles": "Cc1cccc(N2C(=O)NC(=O)/C(=C\\C=C\\c3ccco3)C2=O)c1", "activity, negative = fluorescence increase": "-12.9% (inactive)"}, {"smiles": "Cc1ccc(CNC(=O)c2ccccc2NC(=O)c2nsc3ccccc23)cc1", "Potency": "20.6 µM (active)"}, {"smiles": "O=[N+]([O-])c1ccc(N2CCOCC2)c2c1no[n+]2[O-]", "activity, negative = fluorescence increase": "-16.4% (inactive)"}, {"smiles": "O=Cc1c(C(=O)O)n(Cc2ccc(Cl)cc2)c2ccccc12", "Potency": "20.6 µM (active)"}, {"smiles": "CCN(CC)c1ccc(C=C2C(=O)N(C)C(=S)N(C)C2=O)o1", "Potency": "14 µM (active)"}, {"smiles": "CN1CCN(c2ccc(/C=C3\\C(=O)NC(=S)N(c4cccc(Br)c4)C3=O)o2)CC1", "Potency": "18.4 µM (active)"}, {"smiles": "CCN1C(=O)/C(=C/c2ccc(N(CC)CC)cc2OC)C(=O)NC1=S", "activity, negative = fluorescence increase": "-8.27% [at 46.1 µM] (inactive)"}, {"smiles": "COC(=O)C1=C(C)N(Cc2ccco2)C(=O)/C1=C\\c1ccc(N(C)C)cc1", "Potency": "13 µM (active)"}, {"smiles": "CC/C(=N\\NC(=O)c1ccccc1O)c1c(O)n(Cc2ccccc2)c(=O)[nH]c1=O", "Potency": "20.6 µM (active)"}, {"smiles": "Cc1cccc(-n2c(O)c(/C=C/C=Nc3ccccc3)c(=O)[nH]c2=O)c1", "Potency": "5.17 µM (active)"}, {"smiles": "Cc1cc(N2CCCC2)ccc1C=C(C#N)C#N", "Potency": "7.31 µM (active)"}, {"smiles": "CC1=CC(=Cc2sc3ccccc3[n+]2C)C=C(C)O1", "Potency": "6.51 µM (active)"}]}]}
